Reference: ChEMBL document CHEMBL1961873, “Compounds: GSK PKIS; Assays: Nanosyn kinase panel” (2012)

Legend:
[1] = target: Fibroblast growth factor receptor 4 (Homo sapiens) (UniProt P22455); details: at 1 µM;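 note: reported figure is the averaged percent inhibition of FGFR4, from the GSK PKIS kinase screening panel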
[2] = target: Tyrosine-protein kinase Fgr (Homo sapiens) (UniProt P09769); details: at 0.1 µM
[3] = target: Tyrosine-protein kinase Fgr (Homo sapiens) (UniProt P09769); details: at 1 µM
[4] = target: Vascular endothelial growth factor receptor 1 (Homo sapiens) (UniProt P17948); details: at 0.1 µM
Sequence of Vascular endothelial growth factor receptor 1 (Homo sapiens) (P17948 whole entry): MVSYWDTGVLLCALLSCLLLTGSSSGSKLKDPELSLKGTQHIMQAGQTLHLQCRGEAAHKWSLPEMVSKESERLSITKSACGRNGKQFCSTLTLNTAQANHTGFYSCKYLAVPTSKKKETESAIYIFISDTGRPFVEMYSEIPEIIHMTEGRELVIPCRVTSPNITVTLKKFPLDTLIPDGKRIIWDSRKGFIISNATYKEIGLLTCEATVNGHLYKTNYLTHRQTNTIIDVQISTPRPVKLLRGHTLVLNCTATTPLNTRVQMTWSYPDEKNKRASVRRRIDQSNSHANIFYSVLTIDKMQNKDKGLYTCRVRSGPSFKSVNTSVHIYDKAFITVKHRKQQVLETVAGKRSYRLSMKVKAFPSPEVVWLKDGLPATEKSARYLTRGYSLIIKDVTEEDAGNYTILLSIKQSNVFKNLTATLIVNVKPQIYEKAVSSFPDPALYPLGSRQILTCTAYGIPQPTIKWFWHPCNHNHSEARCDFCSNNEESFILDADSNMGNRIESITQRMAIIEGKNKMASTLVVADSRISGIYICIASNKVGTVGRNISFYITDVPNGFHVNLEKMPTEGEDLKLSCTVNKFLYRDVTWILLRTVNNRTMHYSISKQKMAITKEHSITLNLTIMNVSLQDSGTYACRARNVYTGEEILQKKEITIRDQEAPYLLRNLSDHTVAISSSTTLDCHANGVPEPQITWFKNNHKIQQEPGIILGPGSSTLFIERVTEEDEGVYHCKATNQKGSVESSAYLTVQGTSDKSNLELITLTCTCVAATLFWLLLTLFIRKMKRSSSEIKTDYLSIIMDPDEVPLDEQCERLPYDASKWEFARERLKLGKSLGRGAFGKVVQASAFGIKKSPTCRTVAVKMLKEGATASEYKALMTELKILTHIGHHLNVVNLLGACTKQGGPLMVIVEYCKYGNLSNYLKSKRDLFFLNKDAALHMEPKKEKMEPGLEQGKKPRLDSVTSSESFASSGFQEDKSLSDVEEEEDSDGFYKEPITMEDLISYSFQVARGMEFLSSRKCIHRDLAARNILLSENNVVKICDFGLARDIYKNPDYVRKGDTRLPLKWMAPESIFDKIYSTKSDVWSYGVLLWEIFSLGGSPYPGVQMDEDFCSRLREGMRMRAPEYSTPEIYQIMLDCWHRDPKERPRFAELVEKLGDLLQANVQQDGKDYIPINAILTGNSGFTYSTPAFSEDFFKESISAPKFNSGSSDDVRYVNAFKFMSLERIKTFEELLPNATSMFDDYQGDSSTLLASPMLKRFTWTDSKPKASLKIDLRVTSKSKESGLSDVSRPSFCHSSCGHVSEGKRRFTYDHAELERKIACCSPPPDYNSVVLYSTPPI

[5] = target: Vascular endothelial growth factor receptor 1 (Homo sapiens) (UniProt P17948); details: at 1 µM
[6] = target: Receptor-type tyrosine-protein kinase FLT3 (Homo sapiens) (UniProt P36888); details: at 0.1 µM
[7] = target: Receptor-type tyrosine-protein kinase FLT3 (Homo sapiens) (UniProt P36888); details: at 1 µM
[8] = system: T1, Receptor-type tyrosine-protein kinase FLT3 (Homo sapiens), P36888 [D835Y]; details: at 0.1 µM
T1 sequence (whole entry): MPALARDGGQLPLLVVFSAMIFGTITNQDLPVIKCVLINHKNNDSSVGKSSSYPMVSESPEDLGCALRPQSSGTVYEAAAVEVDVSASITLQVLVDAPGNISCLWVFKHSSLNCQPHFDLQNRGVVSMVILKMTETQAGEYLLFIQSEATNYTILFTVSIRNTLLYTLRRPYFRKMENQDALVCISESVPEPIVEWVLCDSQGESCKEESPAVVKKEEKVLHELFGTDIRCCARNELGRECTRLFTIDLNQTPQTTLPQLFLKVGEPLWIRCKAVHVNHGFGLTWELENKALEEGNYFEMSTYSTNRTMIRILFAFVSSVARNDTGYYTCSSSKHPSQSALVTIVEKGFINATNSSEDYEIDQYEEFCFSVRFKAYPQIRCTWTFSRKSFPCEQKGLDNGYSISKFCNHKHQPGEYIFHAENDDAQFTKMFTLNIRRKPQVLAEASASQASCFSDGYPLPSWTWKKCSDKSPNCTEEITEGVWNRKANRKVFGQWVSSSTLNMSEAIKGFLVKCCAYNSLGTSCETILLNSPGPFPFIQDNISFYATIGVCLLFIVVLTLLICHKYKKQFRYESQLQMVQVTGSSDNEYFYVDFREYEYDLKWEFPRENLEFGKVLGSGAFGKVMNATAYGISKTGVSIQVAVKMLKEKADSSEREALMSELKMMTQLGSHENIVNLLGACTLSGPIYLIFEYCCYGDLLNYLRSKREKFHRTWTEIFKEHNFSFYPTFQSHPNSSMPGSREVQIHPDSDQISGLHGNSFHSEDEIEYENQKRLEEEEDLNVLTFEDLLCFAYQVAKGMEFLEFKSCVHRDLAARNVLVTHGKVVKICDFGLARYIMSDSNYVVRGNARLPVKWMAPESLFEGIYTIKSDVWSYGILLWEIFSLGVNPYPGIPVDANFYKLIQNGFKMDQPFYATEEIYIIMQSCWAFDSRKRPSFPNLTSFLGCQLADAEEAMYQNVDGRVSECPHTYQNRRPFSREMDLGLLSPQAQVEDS

[9] = target: Non-receptor tyrosine-protein kinase TYK2 (Homo sapiens) (UniProt P29597); details: at 1 µM;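 note: values are mean percent inhibition of TYK2 kinase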
Sequence of Non-receptor tyrosine-protein kinase TYK2 (Homo sapiens) (P29597 whole entry): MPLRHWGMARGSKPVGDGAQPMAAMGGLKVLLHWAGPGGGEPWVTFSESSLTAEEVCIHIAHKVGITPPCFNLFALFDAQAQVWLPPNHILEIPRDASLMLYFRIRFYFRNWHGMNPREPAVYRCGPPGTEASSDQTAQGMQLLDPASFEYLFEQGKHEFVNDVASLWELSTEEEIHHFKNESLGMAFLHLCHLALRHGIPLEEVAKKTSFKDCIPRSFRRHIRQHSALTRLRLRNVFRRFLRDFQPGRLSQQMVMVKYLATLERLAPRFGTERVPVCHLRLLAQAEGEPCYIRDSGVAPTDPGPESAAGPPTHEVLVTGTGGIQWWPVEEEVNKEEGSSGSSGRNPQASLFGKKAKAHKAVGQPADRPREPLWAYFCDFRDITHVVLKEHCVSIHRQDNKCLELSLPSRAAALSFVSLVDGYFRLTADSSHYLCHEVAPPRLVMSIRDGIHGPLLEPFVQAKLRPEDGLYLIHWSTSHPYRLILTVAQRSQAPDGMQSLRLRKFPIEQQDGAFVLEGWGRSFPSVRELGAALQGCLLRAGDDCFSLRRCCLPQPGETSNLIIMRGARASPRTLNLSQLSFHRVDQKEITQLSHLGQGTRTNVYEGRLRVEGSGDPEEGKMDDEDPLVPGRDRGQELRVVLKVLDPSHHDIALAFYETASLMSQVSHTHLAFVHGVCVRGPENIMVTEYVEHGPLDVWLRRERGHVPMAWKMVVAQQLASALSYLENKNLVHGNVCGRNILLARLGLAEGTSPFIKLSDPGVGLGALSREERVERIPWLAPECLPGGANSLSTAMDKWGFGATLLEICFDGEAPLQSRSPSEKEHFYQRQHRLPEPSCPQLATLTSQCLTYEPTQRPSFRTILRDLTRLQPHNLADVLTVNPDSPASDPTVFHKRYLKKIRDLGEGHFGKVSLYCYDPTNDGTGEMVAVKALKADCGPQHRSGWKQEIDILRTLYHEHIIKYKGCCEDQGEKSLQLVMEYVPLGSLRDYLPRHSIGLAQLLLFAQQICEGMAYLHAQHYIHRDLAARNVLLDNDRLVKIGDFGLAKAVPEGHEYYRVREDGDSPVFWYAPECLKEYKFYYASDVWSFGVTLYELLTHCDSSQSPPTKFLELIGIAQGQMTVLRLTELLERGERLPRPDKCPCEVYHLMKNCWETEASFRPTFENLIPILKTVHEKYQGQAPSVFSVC

[10] = target: T2, Tyrosine-protein kinase receptor TYRO3 (Homo sapiens) (UniProt Q06418); details: at 0.1 µM
T2 sequence (whole entry): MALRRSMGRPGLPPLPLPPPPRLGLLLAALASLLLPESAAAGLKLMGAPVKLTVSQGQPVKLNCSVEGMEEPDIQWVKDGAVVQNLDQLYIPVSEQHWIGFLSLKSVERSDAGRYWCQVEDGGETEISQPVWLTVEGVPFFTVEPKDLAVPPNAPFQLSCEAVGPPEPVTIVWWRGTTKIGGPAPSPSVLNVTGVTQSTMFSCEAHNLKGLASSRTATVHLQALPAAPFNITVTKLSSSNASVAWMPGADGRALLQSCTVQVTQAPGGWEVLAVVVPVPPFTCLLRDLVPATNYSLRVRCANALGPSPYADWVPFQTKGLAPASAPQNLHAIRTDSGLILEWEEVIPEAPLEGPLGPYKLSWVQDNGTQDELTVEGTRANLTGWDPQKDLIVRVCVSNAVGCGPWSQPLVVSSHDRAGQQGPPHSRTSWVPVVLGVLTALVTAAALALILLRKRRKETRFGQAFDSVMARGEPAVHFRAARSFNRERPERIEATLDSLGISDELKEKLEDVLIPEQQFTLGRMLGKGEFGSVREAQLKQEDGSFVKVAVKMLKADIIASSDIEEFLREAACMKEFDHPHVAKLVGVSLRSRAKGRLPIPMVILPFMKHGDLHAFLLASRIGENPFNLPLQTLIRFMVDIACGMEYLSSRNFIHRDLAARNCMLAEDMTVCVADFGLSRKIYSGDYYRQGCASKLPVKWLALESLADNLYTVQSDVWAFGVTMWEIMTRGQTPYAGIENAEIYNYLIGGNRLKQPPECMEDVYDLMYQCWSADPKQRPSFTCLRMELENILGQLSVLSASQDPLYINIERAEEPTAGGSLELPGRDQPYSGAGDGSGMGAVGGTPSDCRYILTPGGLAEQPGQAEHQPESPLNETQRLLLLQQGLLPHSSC

[11] = target: T2, Tyrosine-protein kinase receptor TYRO3 (Homo sapiens); details: at 1 µM
[12] = target: Tyrosine-protein kinase Yes (Homo sapiens) (UniProt P07947); details: at 0.1 µM
Sequence of Tyrosine-protein kinase Yes (Homo sapiens) (P07947 2-543 limits assumed): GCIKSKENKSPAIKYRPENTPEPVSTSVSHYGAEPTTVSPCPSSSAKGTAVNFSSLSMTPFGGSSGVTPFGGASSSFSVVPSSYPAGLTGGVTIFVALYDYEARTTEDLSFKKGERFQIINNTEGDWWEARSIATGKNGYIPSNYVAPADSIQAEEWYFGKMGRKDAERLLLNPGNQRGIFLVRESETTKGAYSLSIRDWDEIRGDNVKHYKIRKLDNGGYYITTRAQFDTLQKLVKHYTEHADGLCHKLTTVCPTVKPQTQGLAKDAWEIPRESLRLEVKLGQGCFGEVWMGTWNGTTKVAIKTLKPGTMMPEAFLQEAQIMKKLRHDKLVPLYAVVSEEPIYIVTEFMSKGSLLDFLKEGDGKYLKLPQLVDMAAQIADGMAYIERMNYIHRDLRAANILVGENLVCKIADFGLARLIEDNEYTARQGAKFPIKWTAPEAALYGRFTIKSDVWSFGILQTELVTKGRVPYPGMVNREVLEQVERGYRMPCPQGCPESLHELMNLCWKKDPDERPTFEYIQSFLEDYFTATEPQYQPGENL

[13] = target: Tyrosine-protein kinase Yes (Homo sapiens) (UniProt P07947); details: at 1 µM
[14] = target: T3, Tyrosine-protein kinase ZAP-70 (Homo sapiens) (UniProt P43403); details: at 0.1 µM
T3 sequence (whole entry): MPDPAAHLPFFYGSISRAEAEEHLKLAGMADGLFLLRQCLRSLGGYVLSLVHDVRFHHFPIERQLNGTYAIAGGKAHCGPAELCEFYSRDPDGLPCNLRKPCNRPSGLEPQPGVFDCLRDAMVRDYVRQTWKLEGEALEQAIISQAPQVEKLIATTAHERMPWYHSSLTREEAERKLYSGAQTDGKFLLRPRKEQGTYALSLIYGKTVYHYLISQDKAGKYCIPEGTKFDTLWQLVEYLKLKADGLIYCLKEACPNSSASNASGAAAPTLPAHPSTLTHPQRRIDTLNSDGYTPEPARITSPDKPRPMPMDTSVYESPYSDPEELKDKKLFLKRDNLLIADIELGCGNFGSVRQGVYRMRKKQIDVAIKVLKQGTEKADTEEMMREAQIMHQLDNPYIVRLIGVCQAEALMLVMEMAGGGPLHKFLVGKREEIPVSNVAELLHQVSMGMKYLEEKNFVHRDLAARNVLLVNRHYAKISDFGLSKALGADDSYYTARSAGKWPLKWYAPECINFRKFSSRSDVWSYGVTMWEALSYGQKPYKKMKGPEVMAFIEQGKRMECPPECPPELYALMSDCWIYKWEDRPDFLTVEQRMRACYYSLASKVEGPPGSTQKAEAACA

[15] = target: T3, Tyrosine-protein kinase ZAP-70 (Homo sapiens); details: at 1 µM
[16] = target: Serine/threonine-protein kinase B-raf (Homo sapiens) (UniProt P15056); details: at 0.1 µM
Sequence of Serine/threonine-protein kinase B-raf (Homo sapiens) (P15056 whole entry): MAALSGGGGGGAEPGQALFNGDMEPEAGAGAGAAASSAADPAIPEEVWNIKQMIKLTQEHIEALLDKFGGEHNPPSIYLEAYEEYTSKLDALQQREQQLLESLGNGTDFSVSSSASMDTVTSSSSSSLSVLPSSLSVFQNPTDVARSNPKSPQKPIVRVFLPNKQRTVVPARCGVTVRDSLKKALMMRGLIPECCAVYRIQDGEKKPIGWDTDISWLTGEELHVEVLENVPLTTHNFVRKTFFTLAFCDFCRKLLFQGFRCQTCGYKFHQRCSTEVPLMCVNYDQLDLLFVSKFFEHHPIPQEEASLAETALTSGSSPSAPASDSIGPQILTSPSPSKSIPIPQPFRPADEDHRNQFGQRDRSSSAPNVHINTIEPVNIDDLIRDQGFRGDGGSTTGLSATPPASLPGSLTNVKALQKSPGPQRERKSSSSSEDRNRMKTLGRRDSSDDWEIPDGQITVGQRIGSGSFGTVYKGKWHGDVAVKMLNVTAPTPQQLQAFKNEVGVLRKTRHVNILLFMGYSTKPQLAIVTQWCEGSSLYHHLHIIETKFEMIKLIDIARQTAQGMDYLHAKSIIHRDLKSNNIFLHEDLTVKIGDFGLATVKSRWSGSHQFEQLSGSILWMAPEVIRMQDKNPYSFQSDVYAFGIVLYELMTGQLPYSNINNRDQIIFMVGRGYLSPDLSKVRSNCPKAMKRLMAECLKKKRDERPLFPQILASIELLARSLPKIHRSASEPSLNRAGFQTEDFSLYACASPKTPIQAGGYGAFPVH

[17] = target: Serine/threonine-protein kinase B-raf (Homo sapiens) (UniProt P15056); details: at 1 µM
[18] = system: Serine/threonine-protein kinase B-raf (Homo sapiens), P15056 [V600E]; details: at 0.1 µM
Sequence of Serine/threonine-protein kinase B-raf (Homo sapiens), P15056 [V600E] (P15056 whole entry V600E): as the sequence (P15056 whole entry) above, with V600E counted along it

[19] = system: Serine/threonine-protein kinase B-raf (Homo sapiens), P15056 [V600E]; details: at 1 µM
[20] = target: RAF proto-oncogene serine/threonine-protein kinase (Homo sapiens) (UniProt P04049); details: at 0.1 µM;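 note: values are mean CRAF kinase inhibition from profiling of the GSK Published Kinase Inhibitor Set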
Sequence of RAF proto-oncogene serine/threonine-protein kinase (Homo sapiens) (P04049 whole entry): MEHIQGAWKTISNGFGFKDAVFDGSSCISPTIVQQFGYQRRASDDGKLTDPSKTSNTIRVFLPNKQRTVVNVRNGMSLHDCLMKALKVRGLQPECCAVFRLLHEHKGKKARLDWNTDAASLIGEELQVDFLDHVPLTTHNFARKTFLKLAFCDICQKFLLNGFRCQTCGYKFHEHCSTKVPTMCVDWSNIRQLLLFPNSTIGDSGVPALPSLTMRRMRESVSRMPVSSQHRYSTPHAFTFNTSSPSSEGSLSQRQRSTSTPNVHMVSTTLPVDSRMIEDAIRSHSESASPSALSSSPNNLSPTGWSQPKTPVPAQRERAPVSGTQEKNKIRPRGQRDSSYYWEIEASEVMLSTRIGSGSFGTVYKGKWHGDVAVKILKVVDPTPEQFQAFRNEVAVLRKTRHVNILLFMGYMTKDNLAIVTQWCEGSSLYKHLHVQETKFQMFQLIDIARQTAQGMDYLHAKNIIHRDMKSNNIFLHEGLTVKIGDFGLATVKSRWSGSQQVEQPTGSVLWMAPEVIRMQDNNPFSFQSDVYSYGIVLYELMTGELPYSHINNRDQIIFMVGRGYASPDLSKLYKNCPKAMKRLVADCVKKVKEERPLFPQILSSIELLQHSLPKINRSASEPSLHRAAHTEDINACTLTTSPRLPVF

Sequence of Tyrosine-protein kinase Fgr (Homo sapiens) (P09769 2-529 limits assumed): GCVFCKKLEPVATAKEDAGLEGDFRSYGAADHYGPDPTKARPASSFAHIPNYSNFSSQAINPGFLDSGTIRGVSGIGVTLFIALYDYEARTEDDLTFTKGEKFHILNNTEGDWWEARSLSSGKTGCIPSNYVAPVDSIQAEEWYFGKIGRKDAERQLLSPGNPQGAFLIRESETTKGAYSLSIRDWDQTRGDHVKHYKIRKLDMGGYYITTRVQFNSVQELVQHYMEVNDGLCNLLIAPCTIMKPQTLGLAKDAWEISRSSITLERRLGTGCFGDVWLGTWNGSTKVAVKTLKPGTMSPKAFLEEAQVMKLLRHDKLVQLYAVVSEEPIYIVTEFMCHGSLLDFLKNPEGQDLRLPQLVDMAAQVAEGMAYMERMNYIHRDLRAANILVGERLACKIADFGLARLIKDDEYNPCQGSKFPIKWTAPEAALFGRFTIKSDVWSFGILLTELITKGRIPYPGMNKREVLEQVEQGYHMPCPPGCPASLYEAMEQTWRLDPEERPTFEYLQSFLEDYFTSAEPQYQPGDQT

SMILES | inhibition [1] [%] | inhibition [2] [%] | inhibition [3] [%] | inhibition [4] [%] | inhibition [5] [%] | inhibition [6] [%] | inhibition [7] [%] | inhibition [8] [%] | inhibition [9] [%] | inhibition [10] [%] | inhibition [11] [%] | inhibition [12] [%] | inhibition [13] [%] | inhibition [14] [%] | inhibition [15] [%] | inhibition [16] [%] | inhibition [17] [%] | inhibition [18] [%] | inhibition [19] [%] | inhibition [20] [%]
Cc1ccc2c(-c3ccnc(Nc4ccccc4)n3)c(-c3ccc(F)cc3)nn2n1 | 1.8 | 40.7 | 78.4 | 2.49 | 22.1 | 2.15 | 4.21 | 3.24 | -1.64 | 3.56 | 25.6 | 58.4 | 92.1 | 2.85 | 2.04 | 6.37 | 15.5 | 4.53 | 13 | -2.73
CN1CCC(n2cnc(-c3ccc(F)cc3)c2-c2ccnc(Nc3ccccc3)n2)CC1 | 1.8 | 11.5 | 33.7 | 0.12 | 3.33 | 0.8 | 1.93 | -1.9 | 0.82 | 2.41 | 2.25 | 8.83 | 42.3 | 1.81 | – | 3.78 | 4.47 | 3.27 | 6.57 | -3.04
O=S(=O)(CCNCc1ccc(-c2ccc3ncnc(Nc4ccc(OCc5cccc(F)c5)c(Cl)c4)c3c2)o1)c1ccccc1 | 1.88 | 2.78 | 5.07 | 2.06 | 4.7 | 5.79 | 4.97 | -2.76 | -2.79 | 1.84 | 3 | 3.79 | 7.66 | 2.6 | 1.7 | 8.76 | 8.78 | 6.36 | 6.18 | 1.16
CS(=O)(=O)CCNCc1ccc(-c2ccc3ncnc(Nc4ccc(OCc5ccccc5)c(C(F)(F)F)c4)c3c2)o1 | 2.14 | 1.98 | 4.93 | 1.28 | 0.39 | 3.55 | 2.04 | -8.47 | -3.76 | 5.89 | 6.25 | 2.85 | 7.92 | 0.47 | 2.41 | 5.9 | 4.19 | 3.97 | 3 | 1.81
CCCN1CCC(c2ccc(Nc3nc(Nc4cc(F)ccc4C(N)=O)c4cc[nH]c4n3)c(OC)c2)CC1 | 12.4 | 6.28 | 7.49 | 0.21 | 0.37 | 4.46 | 20.3 | 6.01 | -2.78 | 3.47 | 18.4 | 5.76 | 19.3 | – | 29.3 | 9.61 | 37.6 | 10.1 | 37.4 | 7.25
Fc1ccc(-c2nn3ccccc3c2-c2ccncc2)cc1 | 2.03 | -0.1 | 6.02 | 1.98 | 2.63 | -0.06 | 2.86 | -0.98 | -0.08 | 0.22 | 1.25 | 0.18 | 5.66 | 0.73 | 2.32 | 2.84 | 7.13 | 2.64 | 4.72 | -1.45
CCn1c(-c2nonc2N)nc2c(C#CC(C)(C)O)nc(OC[C@H](N)c3ccccc3)cc21 | 2.04 | 0.69 | 5.54 | 6.07 | 30.4 | 2.64 | 2.43 | -0.59 | -3.88 | 0.23 | 1.88 | 2.49 | 7.77 | 0.59 | -2.5 | 1.18 | 5.43 | 1.68 | 2.41 | -2.29
